CHX counter: Cycloheximide Counterscreen for Small Molecule Inhibitors of Shiga Toxin; max response, %; AID 2314, 2010; cell reporter, cycloheximide protein synthesis inhibition counterscreen; hit rate 12% among 300,000; in the data active = max response mostly above about 13%, no sharp cut-off; inactive = mostly below about 14%; also: read at 38.3 µM for the half of the compounds with a filed dose; 0% is about no effect
LmPK inh: qHTS Assay for Inhibitors of Leishmania Mexicana Pyruvate Kinase (LmPK). Q27686. purified LmPK, Kinase-Glo ATP luminescence, 1 h. Potency, µM (series often up to 57.5 µM), without a hit: at the highest dose activity change, negative = inhibition, usual class: inhibitors. hit rate 0.37% among 290,000. AID 1721, 2009; also: potency is read from the fitted curve at half-maximal effect; % is scaled to controls: 0 for no effect and ±100 for the full control effect
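qHTS format; LmPK 0.1 nM; substrates PEP 0.5 mM and ADP 0.1 mM. One-hour room-temperature incubation, then coupled luciferase luminescence; 0.5 nM enzyme wells mark activation.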
RE007 growth inh: qHTS Assay for Inhibitors of the HIV-1 protein Vpr | S. pombe RE007 Vpr strain, BacTiter-Glo ATP luminescence, 24 h | Potency, µM (top dose mostly 92.2 µM), without a hit: at the highest dose activity change, negative = less growth, hits mostly inhibitors | hit rate 0.21% among 360,000 | AID 651644, 2012; active = well fitted falling curve with a large enough effect; also: potency is read from the fitted curve at half-maximal effect; % is scaled to controls: 0 for no effect and ±100 for the full control effect; nearly all actives have a fitted effect of over 50% in size
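Fission yeast RE007 carrying one integrated HIV-1 vpr copy, seeded at OD 0.01 in PMG+AL medium with 23 nL pinned compound. Grown 24 h at 30 degrees; viability read by BacTiter-Glo luminescence after 5 min.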
Giardia FBPA inh: qHTS Assay for Inhibitors of Fructose-1,6-bisphosphate Aldolase from Giardia Lamblia. purified Giardia FBPA. Potency, µM (highest dose often 59.6 µM), for the others: top-dose activity, negative = inhibition, most hits filed as inhibitors. hit rate 0.71% among 290,000. AID 2451, 2010; also: potency is read from the fitted curve at half-maximal effect; % is scaled to controls: 0 for no effect and ±100 for the full control effect; nearly all actives have a fitted effect of over 55% in size
Target sequence (A8B2U2 whole entry, looked up): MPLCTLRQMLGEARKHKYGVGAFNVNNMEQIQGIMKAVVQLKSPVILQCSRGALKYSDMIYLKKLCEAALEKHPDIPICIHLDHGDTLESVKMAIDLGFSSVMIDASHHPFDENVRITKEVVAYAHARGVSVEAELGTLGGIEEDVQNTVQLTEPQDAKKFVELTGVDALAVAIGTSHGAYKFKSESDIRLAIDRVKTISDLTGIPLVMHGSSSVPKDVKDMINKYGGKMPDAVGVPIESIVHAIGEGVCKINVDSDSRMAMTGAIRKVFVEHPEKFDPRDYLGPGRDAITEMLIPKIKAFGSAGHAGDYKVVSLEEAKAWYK
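Giardia FBPA (40 nM reagent) was preincubated 10 min at RT with compound (up to 57.5 uM final), then substrate plus GAPDH/TPI/NAD/arsenate coupling system with diaphorase/resazurin was added; resorufin fluorescence (525/598 nm) was read after 20 min.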
TbPYK inhibitor: qHTS of Trypanosoma Brucei Inhibitors | pyruvate kinase (Trypanosoma brucei), Q57TT1 | Potency, µM (highest dose often 76.8 µM), for inactives: top-dose activity, negative = inhibition, most hits filed as inhibitors | hit rate 0.12% among 410,000 | AID 624173, 2012 | TbPYK enzyme, Kinase-Glo Plus ATP luminescence, 45 min; also: potency is read from the fitted curve at half-maximal effect; % is scaled to controls: 0 for no effect and ±100 for the full control effect; nearly all actives have a fitted effect of over 50% in size
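ADP (130 uM final) triggers the TbPYK reaction after compound addition; incubation is 45 min at room temperature. Kinase-Glo Plus is then added and luminescence imaged. Normalized data are fitted to concentration-effect curves.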
Shiga inhibitor: A qHTS for Small Molecule Inhibitors of Shiga Toxin; Vero cells, Shiga toxin protein synthesis inhibition reporter; inhibition, % at 38.7 µM; hit rate 9.2% among 290,000; AID 2315, 2010; in the data active = inhibition mostly above about 28%, no sharp cut-off; inactive = mostly below about 43%; also: 0% is about no effect
An asterisk follows results filed as active. The entries come from a sample that favours hits as a whole. Unless noted, calls follow the shape of the dose curve; as a rule, active = well fitted curve in the direction sought with a large enough effect; inconclusive = small, poorly fitted or top-dose-only effect, or another doubt; inactive = no such curve, though single readings can be large; an effect the other way counts as inactive or inconclusive.

What do the screens show for `N#C/C(=N\Nc1ccc(Cl)cc1)C(=N)N1CCCCC1`?
CHX counter: 23; LmPK inh: 6%; RE007 growth inh: -5%; TbPYK inhibitor: 8%; Shiga inhibitor: active

What do the screens show for `CN=Cc1cc(-c2ccccc2)sc1O`?
CHX counter: 40*; LmPK inh: 4%; RE007 growth inh: -9%; Giardia FBPA inh: 2%; TbPYK inhibitor: 0%; Shiga inhibitor: 40*

How did COc1cc(/C=N/NC(=O)CNC(=O)c2ccc3c(c2)OCCO3)ccc1O do in these assays?
CHX counter: 11; LmPK inh: 1%; RE007 growth inh: 19%; Giardia FBPA inh: 2%; TbPYK inhibitor: -5%; Shiga inhibitor: 17

What do the screens show for `N#Cc1c(-c2ccccc2)cc2nc3ccccc3n2c1N`?
CHX counter: 24*; LmPK inh: -2%; RE007 growth inh: -15%; Giardia FBPA inh: 4%; TbPYK inhibitor: -2%; Shiga inhibitor: 0

How did Cc1ccc(OCc2cc(C(=O)NCc3cc(F)ccc3C)no2)cn1 do in these assays?
CHX counter: 22*; LmPK inh: -3%; RE007 growth inh: -13%; Giardia FBPA inh: 0%; TbPYK inhibitor: -5%; Shiga inhibitor: 28*

Results for COc1ccc(/C=C/C(=O)c2ccc(NC(=O)c3cccs3)cc2)cc1OC ?
CHX counter: 22*; LmPK inh: -4%; RE007 growth inh: 1%; Giardia FBPA inh: -5%; TbPYK inhibitor: -3%; Shiga inhibitor: 70*

What do the screens show for `Cc1cc(=O)[nH]c(N/N=C/c2ccc([N+](=O)[O-])cc2)n1`?
CHX counter: 8; LmPK inh: -1%; Giardia FBPA inh: -1%; Shiga inhibitor: 18

How did O=C(NC(=S)Nc1ccc(CN2CCCCC2)cc1)c1ccco1 do in these assays?
CHX counter: 11; LmPK inh: 2%; RE007 growth inh: -1%; Giardia FBPA inh: -30%; TbPYK inhibitor: -1%; Shiga inhibitor: 32

Results for O=C(/C=C/c1ccco1)NCc1ccc(F)cc1 ?
CHX counter: 19*; LmPK inh: 10%; RE007 growth inh: -7%; Giardia FBPA inh: -1%; TbPYK inhibitor: inconclusive; Shiga inhibitor: 20

Results for COc1ccc(C(=O)Nn2cnc3scc(-c4cccs4)c3c2=O)c(O)c1 ?
CHX counter: 31*; LmPK inh: -5%; RE007 growth inh: 29%; Giardia FBPA inh: 1%; TbPYK inhibitor: 9%; Shiga inhibitor: 116*

How did N#Cc1ccccc1NC(=O)Nc1ccc(Cl)cc1 do in these assays?
CHX counter: 8; LmPK inh: -10%; RE007 growth inh: -4%; Giardia FBPA inh: 9%; TbPYK inhibitor: 5%; Shiga inhibitor: 31

Results for COc1ccc(C(=O)Nc2nc3ccc(S(C)(=O)=O)cc3s2)cc1 ?
CHX counter: 7; LmPK inh: 3%; RE007 growth inh: 5%; Giardia FBPA inh: 1%; TbPYK inhibitor: -7%; Shiga inhibitor: 9

How did COc1cccc(NC(=O)CSc2nc(C)cs2)c1 do in these assays?
CHX counter: 14; LmPK inh: 1%; RE007 growth inh: -14%; Giardia FBPA inh: 3%; TbPYK inhibitor: -2%; Shiga inhibitor: 21

What do the screens show for `Cn1/c(=N\NC(=O)c2ccccc2Cl)sc2ccccc21`?
CHX counter: 31*; LmPK inh: 0%; RE007 growth inh: -8%; Giardia FBPA inh: -11%; TbPYK inhibitor: 2%; Shiga inhibitor: 75*

Results for CCOC(=O)C1(C)C=C(Nc2cccc(C(=O)O)c2)C(=O)N1c1ccccc1 (centres undefined) ?
TbPYK inhibitor: -10%

What do the screens show for `CC(/C=C/c1ccccc1)=N\NC(=O)CSc1ccccn1`?
CHX counter: 0; LmPK inh: 2%; RE007 growth inh: -12%; Giardia FBPA inh: -9%; TbPYK inhibitor: -7%; Shiga inhibitor: 14

Results for CCCCN(C)C(=O)c1[nH]c(C(F)(F)F)nc1-c1ccccc1 ?
RE007 growth inh: -7%; TbPYK inhibitor: 3%

Results for O=C(CCc1nnc(CCCc2ccccc2)o1)N1CCCCCC1 ?
CHX counter: 32*; LmPK inh: -1%; RE007 growth inh: 1%; Giardia FBPA inh: 0%; TbPYK inhibitor: 2%; Shiga inhibitor: 87*

How did CCOC(=O)Cc1csc(NC(=O)COc2ccc(OC)cc2)n1 do in these assays?
CHX counter: -3; LmPK inh: 3%; RE007 growth inh: -6%; Giardia FBPA inh: 3%; TbPYK inhibitor: 2%; Shiga inhibitor: 21

Results for Cc1ccc(NC(=O)CCCn2c(=O)c3cccn3c3ccccc32)c(C)c1 ?
TbPYK inhibitor: -1%

What do the screens show for `O=S(=O)(/N=C(/Nc1ccccn1)c1ccc(Cl)cc1)c1ccc(Cl)cc1`?
CHX counter: 49*; LmPK inh: 3%; RE007 growth inh: -1%; Giardia FBPA inh: 4%; TbPYK inhibitor: -5%; Shiga inhibitor: 20

How did CC(=O)Nc1cccc(Oc2cnc3ccccc3n2)c1 do in these assays?
CHX counter: 17*; LmPK inh: -1%; RE007 growth inh: 34%; Giardia FBPA inh: -9%; TbPYK inhibitor: 4%; Shiga inhibitor: 46*

How did COc1ccc2c(Sc3ccc(C)cc3)c(C(=O)NCC(C)c3ccccc3)[nH]c2c1 (centres undefined) do in these assays?
TbPYK inhibitor: 3%

Results for CCCCCCn1c(-c2cccs2)n[nH]c1=S ?
CHX counter: -4; LmPK inh: -29%; RE007 growth inh: -9%; Giardia FBPA inh: 0%; TbPYK inhibitor: 2.8µM*; Shiga inhibitor: -5

What do the screens show for `O=C1C(c2ccccc2)SC(=Nc2ccccc2)N1S(=O)(=O)c1ccccc1` (centres undefined)?
CHX counter: 30*; LmPK inh: 0%; RE007 growth inh: -12%; Giardia FBPA inh: 3%; TbPYK inhibitor: -24%; Shiga inhibitor: 45

How did O=C(NCc1ccccc1F)C1CCCN(C(=O)Nc2ccccc2)C1 (centres undefined) do in these assays?
CHX counter: 6; LmPK inh: 5%; RE007 growth inh: 11%; Giardia FBPA inh: -7%; TbPYK inhibitor: 6%; Shiga inhibitor: 7
